From PubChem BioAssay
Gal4-VP16 FLuc: VP16 counterscreen qHTS for inhibitors of ROR gamma transcriptional activity. Drosophila S2 Gal4-VP16 UAS-luciferase, luminescence, 20 h. 310,000 compounds, 3.5% hits. AID 2546, 2010. Potency, µM (highest dose often 53.6 µM), actives largely listed as inhibitors;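 further: Gal4-VP16 expression switched on by copper sulfate through the metallothionein promoter; nearly all actives have a fitted effect of over 50% in size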
ELG1 DNA repair: qHTS screen for small molecules that inhibit ELG1-dependent DNA repair in human embryonic kidney (HEK293T) cells expressing luciferase-tagged ELG1; HEK293T ELG1-luciferase reporter, luminescence, 16 h; DNA damage induced by 5-fluorouridine; Potency, µM (highest dose often 46.1 µM), actives largely listed as inhibitors; 330,000 compounds, 2.3% hits; further: nearly all actives have a fitted effect of over 55% in size
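Quantitative HTS, concentration-response format. 2,000 cells/well co-treated with 5-fluorouridine and compound, 16 hr in 5% CO2 at 37 °C; ONE-Glo luminescence read after 30 min.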
RORgamma inh: qHTS for inhibitors of ROR gamma transcriptional activity; AID 2551, 2010; Nuclear receptor ROR-gamma (Mus musculus), P51450; Drosophila S2 Gal4-RORgamma UAS-luciferase reporter, 20 h; Potency, µM (highest dose often 53.6 µM), most hits filed as inhibitors; 310,000 compounds, 5.4% hits; further: nearly all actives have a fitted effect of over 60% in size
Target sequence (P51450 whole entry, looked up, the tested form may be a part): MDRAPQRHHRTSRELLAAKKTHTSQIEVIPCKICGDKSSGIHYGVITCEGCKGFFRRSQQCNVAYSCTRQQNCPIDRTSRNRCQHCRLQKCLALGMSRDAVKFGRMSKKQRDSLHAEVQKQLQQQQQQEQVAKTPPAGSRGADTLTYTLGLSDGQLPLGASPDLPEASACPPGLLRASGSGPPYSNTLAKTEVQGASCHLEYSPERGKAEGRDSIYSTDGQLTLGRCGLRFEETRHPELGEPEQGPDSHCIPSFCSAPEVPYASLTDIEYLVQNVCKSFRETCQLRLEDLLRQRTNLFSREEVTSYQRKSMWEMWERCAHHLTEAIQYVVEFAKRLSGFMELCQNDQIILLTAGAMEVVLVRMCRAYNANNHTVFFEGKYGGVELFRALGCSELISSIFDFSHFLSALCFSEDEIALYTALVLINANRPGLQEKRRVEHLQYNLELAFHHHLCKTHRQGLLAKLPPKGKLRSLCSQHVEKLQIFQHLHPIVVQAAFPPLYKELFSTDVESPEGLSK
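Drosophila Schneider cells stably carrying a metallothionein-driven Gal4 DBD–ROR gamma fusion and a UAS-Photinus luciferase reporter were exposed to compound for 1 hr, then induced with copper sulfate (700 uM final) for 20 hr at ambient temperature before luminescence reading.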
SW480 rereplic: A quantitative high throughput screen for small molecules that induce DNA re-replication in SW480 colon adenocarcinoma cells | Potency, µM (series often up to 46.1 µM), hits mostly activators | SW480 DNA re-replication, Hoechst DNA content imaging, 48 h | 340,000 compounds, 1.8% hits | AID 624297, 2012; further: nearly all actives have a fitted effect of over 55% in size
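Image-based read-out: total Hoechst fluorescence of nuclei (405 nm excitation, 500-530 nm emission), with hits raising the fraction of high-intensity nuclei. SW480 colon cells incubated 48 hr with compounds at 37 C.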
MCF10A rerep: A quantitative high throughput screen for small molecules that induce DNA re-replication in MCF 10a normal breast cells. AID 624296, 2012. 350,000 compounds, 2.9% hits. Potency, µM (doses to about 46.1 µM), usual class: activators. MCF 10A DNA re-replication, Hoechst nuclear intensity, 48 h; further: nearly all actives have a fitted effect of over 50% in size
Hits are given with their value; . = inactive; ? = inconclusive; / = no result shown; [ ] = dose if it differs, or a comment. Shown are actives, neighbours in structure and some others; about 10% of the full set was active somewhere. The call rests on the fitted dose curve; in most records, active means well fitted curve in the direction sought with a large enough effect; inconclusive means small, poorly fitted or top-dose-only effect, or another doubt; inactive means no such curve, though single readings can be large; an effect the other way counts as inactive or inconclusive.

SMILES	Gal4-VP16 FLuc	ELG1 DNA repair	RORgamma inh	SW480 rereplic	MCF10A rerep
CC(C)(C)c1ccc(C(=O)NC(=S)NCC2CCCO2)cc1 (stereo unspecified)	5.6µM	?	2.2µM	.	.
C#CCn1c(=O)c2c(nc(/C=C/c3cccc(OC)c3)n2C)n(CCCO)c1=O	.	/	.	/	/
COc1ccc(/C=C2/SC(=S)N(c3ccc(S(=O)(=O)Nc4nccs4)cc3)C2=O)cc1	?	.	?	.	.
O=C(CNC(=O)c1ccc2c(c1)OCO2)N/N=C(Br)/C=C/c1ccccc1	.	?	?	?	9.2µM
Cc1ccc(-n2nc(C)c3c(-c4cccs4)c(C#N)c(N)nc32)cc1	.	13µM	?	?	8.2µM
Cc1ccc(OCC(=O)NC(C)c2ccc(Cl)c(Cl)c2)c([N+](=O)[O-])n1 (stereo unspecified)	?	.	?	.	.
Cc1cccnc1NC(=S)Nc1ccc(Br)cc1Cl	7.1µM	?	2.5µM	.	.
CC[C@]12c3[nH]c4ccc(OC)cc4c3CCN1C(=O)C(CC(=O)NCCc1ccccn1)C[C@@H]2C(=O)N1CCN(C(=O)c2ccco2)CC1 (stereo partly specified)	/	?	/	.	.
O=C(N/N=C/c1ccc2c(c1)OCO2)c1ccc(NC(=O)c2ccccc2Cl)cc1	.	13µM	?	.	?
COc1cccc(C(=O)NC(=S)Nc2ccc(Cl)cc2C(=O)O)c1	7.1µM	.	10µM	.	.
CCCC1C(=O)Nc2ccccc2N1C(=O)c1ccc(C(C)(C)C)cc1 (stereo unspecified)	?	?	.	?	25.9µM
COc1ccc(S(=O)(=O)N2N=C(C)Oc3ccccc3C2=O)cc1	.	.	.	4µM	7.9µM
CC1CCCC(C)N1CCCNC(=O)c1ccc2nc(N3CCCCC3)sc2c1 (stereo unspecified)	.	?	.	?	.
Cc1c(CN(C)C)c2c(n1C)C(=O)c1ccc(Br)cc1-2	.	.	.	?	.
CCOC(=O)N/N=C/c1c(F)cccc1F	.	?	.	.	.
CC(NS(=O)(=O)c1ccccc1Cl)C1CC2CCC1C2 (stereo unspecified)	.	.	.	.	.
CCN(CC)S(=O)(=O)c1ccc2[nH]cc(C(=O)NCCC3=CCCCC3)c(=O)c2c1	5µM	13µM	10µM	.	?
C(#Cc1ccccc1)C[N+]1(CC#Cc2cccc3ccccc23)CCCC1	16µM	.	.	.	?
CO[C@@H]1COC(=O)CCC[C@@H](C)[C@H](OC)COC(=O)[C@H](Cc2ccccc2)NC(=O)C/C=C\[C@H]1C	.[10 µM]	/	.[10 µM]	/	/
O=C(Nc1ccc2c(c1)OCO2)c1ccccc1	.	?	.	.	.
COc1ccc(/C=N\NC(=O)c2ccc([N+](=O)[O-])cc2)cc1COc1c(F)c(F)cc(F)c1F	4.5µM	?	3.5µM	.	.
Cn1c(O)c(N=NC(=S)Nc2ccccc2F)c2cc(S(=O)(=O)N3CCOCC3)ccc21	2µM	1.83µM	0.316µM	?	.
CCOC(=O)C1C(=O)C(=O)N(C2CCCCC2)C1C(=O)OCC (stereo unspecified)	/	/	/	.	.
FC(F)(F)c1cnc(C(c2ccccn2)c2ncn[nH]2)c(Cl)c1 (stereo unspecified)	.	25.9µM	11.2µM	?	?
Cc1ccc(C(=O)OCN2C(=O)c3ccccc3C2=O)o1	/	.	/	?	.
SMILES	Gal4-VP16 FLuc	ELG1 DNA repair	RORgamma inh	SW480 rereplic	MCF10A rerep
COc1ccccc1C1NC(c2ccccc2OC)C(C)C(=O)C1C (stereo unspecified)	.	?	.	.	.
COc1ccc(/C=N/NC(=O)c2cccc(Br)c2)cc1CSc1ccccn1	?	.	?	?	15µM
COc1ccc(CCNC(=O)c2cc3c(=O)n4ccccc4nc3n(C3CCCCC3)c2=N)cc1OC	.	?	.	.	.
COc1cc(/C=N/NC(=O)C2CC(=O)N(c3ccc(C)cc3)C2)cc(OC)c1OC (stereo unspecified)	.	?	.	.	.
Clc1ccc(SCc2cn3ccccc3n2)cc1	.	?	8.9µM	.	.
O=C(N/N=C/c1ccc(F)cc1)c1cccc(NC(=O)c2ccc(F)cc2)c1	.	.	.	.	21µM
CC(OC(=O)/C=C/c1cccs1)C(=O)Nc1ccc(C(N)=O)cc1 (stereo unspecified)	/	?	/	?	.
COc1ccc(CN2CCN(C(=O)c3cccc4ccccc34)CC2)cc1OC	.	11.6µM	.	6.51µM	0.651µM
COc1cc2[nH]c(=S)nc(NCCc3ccc(S(N)(=O)=O)cc3)c2cc1OC	.	.	.	.	.
CCOc1ccc(/C=C/[N+](=O)[O-])c2ccccc12	?	?	?	6.5µM	2.3µM
CCC(C)N(C(=O)CSc1nnc(NC(C)C)s1)C1CCS(=O)(=O)C1 (stereo unspecified)	/	.	/	.	.
O=C(Nc1ccc(F)cc1)Nc1nnc(-c2ccco2)s1	?	?	?	.	.
S=C(NCc1cccs1)Nc1ccccc1	?	.	10µM	.	.
CNC(C)C#Cc1ccc2sc3cccc(OC)c3c(=O)c2c1 (stereo unspecified)	.	?	.	7.3µM	?
CC1=Nc2cc(C(=O)O)ccc2Sc2ccc(Br)cc21	.	.	.	.	?
COc1ccc(CCNc2nc(N3CCCCC3)nc(N3CCCCC3)n2)cc1OC	.	21µM	.	?	?
CC1=Nc2cc(C(=O)NCCCOC(C)C)ccc2Sc2ccc(C)cc21	.	?	.	6.51µM	9.2µM
O=c1c2ccccc2ncn1Cc1ccc(Cl)cc1	.	.	.	.	.
CCCCCCCOC(=O)C[N+](C)(C)CCOC1CC2CCC1(C)C2(C)C (stereo unspecified)	12.6µM	?	?	?	?
COc1ccc(C(=O)N/N=C/c2ccc(OC)c(CN3CCN(c4ccc(F)cc4)CC3)c2)cc1	.	21µM	.	.	.
CCOC(=O)c1ccc(-c2ccc(/C=N/NC(=O)c3cncc(Br)c3)o2)cc1	?	?	?	.	.
O=C(CNC(=O)c1cccs1)Nc1ccc(N2CCOCC2)cc1	/	?	/	.	.
C[C@H]1O[C@@H](n2cc(F)c(=O)[nH]c2=O)[C@H](O)[C@@H]1O	.	.	.[10 µM]	.	.
O=C1OCc2ccc(NS(=O)(=O)c3ccc(C(F)(F)F)cc3)cc21	.	.	.	.	.
CCN(C[C@H]1N[C@@](Cc2ccccc2)(C(=O)OC)[C@H]2C(=O)N(C)C(=O)[C@@H]12)S(=O)(=O)c1ccc(OC(F)(F)F)cc1	/	21µM	/	?	.
SMILES	Gal4-VP16 FLuc	ELG1 DNA repair	RORgamma inh	SW480 rereplic	MCF10A rerep
CN(C)CCCNc1oc(/C=C/c2ccccc2)nc1C#N	.	?	.	.	.
O=S(=O)(NCc1ccco1)c1ccc(Cl)nc1	.	.	.	.	.
Cc1cc(O)c(C(C)C)cc1N=Cc1ccc(N(C)C)cc1	/	/	/	?	21µM
COC(=O)CCC(C)C1CCC2C3C(O)C[C@@H]4CC(O)CC[C@@]4(C)C3CC(O)[C@]12C (stereo partly specified)	.	/	.	/	/
Cc1cc(=O)n(C)c2ccc(S(=O)(=O)N3CCOCC3)cc12	.	.	.	.	.
CCOc1ccccc1N1CC(C(=O)Nc2cc(S(=O)(=O)N3CCOCC3)ccc2OC(C)C)CC1=O (stereo unspecified)	/	/	/	.	.
NC(=S)N/N=C/c1ccc(C(F)(F)F)cc1	5.6µM	.	5µM	/	?
COc1ccc2c(c1)C(=O)[C@@H](OC(=O)NCc1ccc3c(c1)OCO3)[C@H](c1ccc(OC)c(Br)c1)O2	.	18µM	.	?	.
